Data on 14 molecules can be found in PubChem BioAssay (NCI).

Test systems include DU-145 prostate; MALME-3M melanoma; MDA-MB-231 breast; RXF 393 renal; SF-268 CNS; SF-295 CNS; SF-539 CNS; UACC-257 melanoma; M14 melanoma.
Common to all, as to assay: NCI-60 one-dose screen, 48 h (100 = growth as untreated, 0 = no growth, -100 = all killed)
Holding throughout (details): 10 µM unless noted

Compounds without any hit were thinned out: in the full panel of roughly 83,000, 20% have a hit.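 Cells were grown in 96-well plates and exposed to the test compound at a single concentration for 48 hours; results are reported as percent growth, with values below 10 considered active.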 A number with no mark means an inactive call. Calls of active or inactive are those of the source.

In the case of `COC1=CC(=O)c2ccccc2C1=O`, the growth with DU-145 prostate was 88.8%; with MALME-3M melanoma, 72.4%; with MDA-MB-231 breast, 99.1%; in the test on RXF 393 renal it was 118%; in the test with SF-268 CNS, 102%; in the test on SF-295 CNS, 104%. For the same molecule, the growth in the test with SF-539 CNS is 124%; in the test on UACC-257 melanoma it was 59.9%; with M14 melanoma it was 87.2%.

Regarding `CCN1Cc2nc3sc(C)c(C)c3c(=O)n2C=C1C`, the growth was 61.8% with DU-145 prostate; 79% in the test on MALME-3M melanoma; 58.3% in the test on MDA-MB-231 breast; 45.8% in the test with RXF 393 renal; 101% in the test on SF-268 CNS; 81% with SF-295 CNS. Moreover, the growth in the test with SF-539 CNS was 70%; in the test with UACC-257 melanoma, 69.3%; in the test on M14 melanoma, 27.5%.

Consider `COc1ccc(/C=C/C(=O)Nc2cc(/C=C\c3cc(OC)c(OC)c(OC)c3)cc(OC)c2OC)cc1OC`, for which the growth was 53.2% with DU-145 prostate; 32.8% with MALME-3M melanoma; 52% with MDA-MB-231 breast; -5.89% (active) with RXF 393 renal; 31.5% with SF-268 CNS; 4.33% (active) in the test with SF-295 CNS. For the same molecule, the growth is 28.6% in the test with SF-539 CNS, 50.7% in the test on UACC-257 melanoma and 5.78% (active) in the test on M14 melanoma.

Consider `COc1ccc(C(=O)Cn2c(C(=O)c3ccccc3)nc3ccccc32)cc1`, for which the growth with DU-145 prostate was 36.7%; in the test on MALME-3M melanoma it was 46.6%; in the test on MDA-MB-231 breast, 37.6%; in the test on RXF 393 renal it was 13.1%; with SF-268 CNS, 52.9%; in the test with SF-295 CNS, 12.2%. The growth in the test on SF-539 CNS was 15.1%; in the test on UACC-257 melanoma, 54.3%; in the test on M14 melanoma, 6.97% (active).

On to `Cc1nn(-c2ccccc2)c(Cl)c1/C=C/C(=O)c1ccc(F)cc1`, for which the growth is 104% in the test on DU-145 prostate; 93.2% in the test with MALME-3M melanoma; 97.9% with MDA-MB-231 breast; 80.8% in the test on RXF 393 renal; 96.8% in the test on SF-268 CNS; 91.2% in the test with SF-295 CNS. The growth in the test with SF-539 CNS is 89.9%; in the test on UACC-257 melanoma it was 88.9%; in the test on M14 melanoma, 80.6%.

In the case of `OC(c1cccc(C(F)(F)F)c1)c1cnccc1NC1CCCCC1` (stereo unspecified), the growth was 85% with DU-145 prostate; 83.2% in the test on MALME-3M melanoma; 66.1% with MDA-MB-231 breast; 78.8% with RXF 393 renal; 89.6% with SF-268 CNS; 81% with SF-295 CNS. In addition, the growth in the test on SF-539 CNS was 91.7%; in the test on UACC-257 melanoma it was 87%; with M14 melanoma, 87.9%.

In the case of `Cc1cc2c(c(C)c1Cl)C(=O)/C(=C/c1ccc(O)c(O)c1)O2`, the growth in the test on DU-145 prostate was 109%; in the test with MALME-3M melanoma, 111%; in the test with MDA-MB-231 breast it was 91.3%; with RXF 393 renal it was 113%; in the test with SF-268 CNS, 108%; in the test with SF-295 CNS it was 103%. Further, the growth with SF-539 CNS was 100%; with UACC-257 melanoma, 97.7%; with M14 melanoma, 95.2%.

With `CCCCN1C=CCN(CCCC)C1`, the growth in the test on DU-145 prostate is 71.8%; in the test with MALME-3M melanoma, -22.1% (active); with MDA-MB-231 breast it was 75.2%; with RXF 393 renal it was 113%; in the test with SF-268 CNS it was 58%; in the test on SF-295 CNS, 55.6%. Moreover, the growth in the test on SF-539 CNS is 78.6%; with UACC-257 melanoma, 10.8%; in the test on M14 melanoma, 46%.

For the molecule `O=C1Nc2ccccc2/C1=C\c1c(-c2ccc(F)cc2)nc2ccccn12`, the growth was 94.5% in the test with DU-145 prostate; 73.7% in the test with MALME-3M melanoma; 60.2% in the test with MDA-MB-231 breast; 67% in the test with RXF 393 renal; 77.7% with SF-268 CNS; 59.9% in the test on SF-295 CNS. The growth is 78% with SF-539 CNS, 102% in the test with UACC-257 melanoma and 53.2% with M14 melanoma.

Turning to `COc1cc2c3c(c4c5ccccc5[nH]c4c2c(OC)c1OC)C(=O)N(CCN1CCOCC1)C3=O`, the growth is 66% with DU-145 prostate; 78.5% in the test with MALME-3M melanoma; 72.4% with MDA-MB-231 breast; 48.8% with RXF 393 renal; 47.7% with SF-268 CNS; 36.5% with SF-295 CNS. In addition, the growth was 63.7% in the test on SF-539 CNS, 70.4% with UACC-257 melanoma and 76% in the test on M14 melanoma.

Consider `NS(=O)(=O)c1ccc(CCN2C(=O)C=CC2=O)cc1`, for which the growth in the test with DU-145 prostate was 109%; in the test with MALME-3M melanoma, 102%; in the test with MDA-MB-231 breast, 104%; with RXF 393 renal, 111%; in the test with SF-268 CNS, 100%; in the test with SF-295 CNS it was 102%. For the same molecule, the growth was 101% in the test on SF-539 CNS, 101% with UACC-257 melanoma and 107% in the test on M14 melanoma.

For the molecule `Cn1c(-c2c(N)n(CCCN3CCOCC3)c3nc(C#N)c(C#N)nc23)nc2ccccc21`, the growth in the test on DU-145 prostate is 75.3%; in the test with MALME-3M melanoma, 48.4%; in the test on MDA-MB-231 breast, 43.4%; with RXF 393 renal, 51.2%; in the test with SF-268 CNS, 76.2%; in the test on SF-295 CNS it was 110%. For the same molecule, the growth in the test with SF-539 CNS was 19.3%; in the test on UACC-257 melanoma it was 67.8%; with M14 melanoma it was 74.2%.

Regarding `Cc1ncc(C(=O)Nc2ccc(CN3CCN(C)CC3)c(C(F)(F)F)c2)cc1C#Cc1cnc(N)cc1C#N`, the growth was -96.1% (active) with DU-145 prostate; -94.3% (active) with MALME-3M melanoma; -81.4% (active) in the test with MDA-MB-231 breast; -93.3% (active) in the test on RXF 393 renal; 22.9% in the test on SF-268 CNS; 70% with SF-295 CNS. The growth in the test with SF-539 CNS is -98.4% (active); in the test with UACC-257 melanoma, -89.3% (active); in the test with M14 melanoma, -75.1% (active).

On to `O=C(Cn1c(C(=O)c2ccccc2)nc2ccccc21)c1ccc(F)cc1`, for which the growth is 96.6% in the test on DU-145 prostate; 57.2% in the test on MALME-3M melanoma; 46.7% in the test with MDA-MB-231 breast; 45.5% in the test with RXF 393 renal; 73.3% in the test with SF-268 CNS; 62.9% with SF-295 CNS. In addition, the growth with SF-539 CNS is 78.8%; with UACC-257 melanoma it was 75.2%; in the test with M14 melanoma, 44%.
